40 compounds from PubChem BioAssay (NCI) can be followed below.

About 83,000 compounds went through this panel and 20% of them were active in at least one assay; those are over-represented in the sample as a whole.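 Note: values are percent growth. 100 is the growth of untreated cells, values between 100 and 0 indicate rising inhibition; between -100 and 0 indicates cell death.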 Unmarked numbers belong to inactive results. Activity calls are given as the source filed them. Rule for the calls: active = growth percent below 10; inactive = the rest.

The subject of this assay is HL-60(TB) leukemia. Put plainly: NCI-60 one-dose screen, 48 h (100 = growth as untreated, 0 = no growth, -100 = all killed). The settings on record: 10 µM unless noted.
With `COc1c(B(O)O)cccc1-c1cc(C)c2c(ccc3[nH]ncc32)n1`, the growth was 23.8%.
The value for `COc1cc2c(cc1-c1c(C)noc1C)ncc1nc(C3CCOCC3)n(C3CCC(OC(F)F)CC3)c12` (stereo not given) was 7.23% (active); that for `O=C(/C=C/c1cn(-c2ccccc2)nc1-c1ccccc1)OCc1cn(-c2cccc([N+](=O)[O-])c2)nn1` was 93%; that for `CC/C(=N\Nc1nc2ccccc2n1C)c1ccccn1` was -29.4% (active).
The value for `CC(C)N1CC(=O)N2CSCC2C1=O` (stereo not given) was 102%.
Under `CC(C)C[C@H](NC(=O)Cn1ccc2ccccc2c1=O)B(O)O` stands 27.9%.
For the compound `Clc1cc(Cl)cc(N2N=C(c3cccc(Nc4ccncc4)c3)CC2c2ccc(Br)cc2)c1` (stereo not given), the growth is 17.3%.
In the case of `CC1(C)CCC[C@]23C(=O)O[C@](O)(C(=O)C4=C[C@@](C)(/C=C/CCCc5ccc6ccc7cccc8ccc5c6c78)CC[C@@]42O)[C@@H]13`, the growth was -18.3% (active).
`C/C(=C(/c1ccccc1)c1ccc(OCC(O)CNCCN2CCOCC2)cc1)c1ccccc1` (stereo not given): the growth is 29%.
The value for `CC(O)CN(CC(C)O)c1ccc2c(c1)Cc1cc([N+](=O)[O-])ccc1-2` (stereo not given) was 74.5%.
For the compound `CCNCCCn1c2c(c3ccc(Cl)cc3c1=O)C(=O)c1cc(OC)cnc1-2`, the growth is -42.9% (active).
Regarding `CCNc1ccc(-c2nc3ccccc3n3cccc23)cc1`, the growth was 86%.
On to `COc1cc(C)c2c(=O)c3c(oc2c1)C(=O)c1c(O)c(OC)cc(O)c1C3=O`, for which the growth is -45.4% (active).
As to `O=C(/C=C/c1ccccc1)C(Br)C(Br)c1ccccc1` (stereo not given), the growth was -41.8% (active).
Under `O=C1C(Cl)=C(Nc2ccc(S(=O)(=O)c3ccc(NC4=C(Cl)C(=O)c5ccccc5C4=O)cc3)cc2)C(=O)c2ccccc21` stands 32.7%; under `Cc1cc(Cl)ccc1Nc1nc(C(F)(F)F)ccc1C(=O)N/N=C/c1ccccc1Cl`, 12.5%; under `COc1ccccc1N(C(C)=O)C1=C(Cl)C(=O)c2ccccc2C1=O`, -27.5% (active).
The value for `N#CCNc1ccc(C(=O)O)cc1` was 99.2%; that for `CCC(C)[C@H](NC(=O)Nc1cc(C(F)(F)F)cc(C(F)(F)F)c1)C(=O)N[C@@H](Cc1cn(C)cn1)C(=O)OC` (stereo not given in full) was -78.4% [100 µM] (active); that for `CCOc1cc2ncc(C#N)c(Nc3ccc(OCc4ccccn4)c(Cl)c3)c2cc1NC(=O)/C=C/CN(C)C` was 2.7% (active).
Under `COc1ccccc1/C=C/C(=O)Nc1ccc(F)cc1` stands 86.3%.
Consider `NC(=O)c1c(OCc2c(F)cc(Br)cc2F)nsc1NC(=O)NCCCCN1CCCC1`, for which the growth was -64.6% (active).
Under `COc1cccc(NC(=O)Nc2ccc(Oc3ncnc4[nH]c(C)c(C)c34)cc2)c1` stands 88.4%.
The value for `CCCCCCCCCCCCNC(=S)N/N=C/c1ccccc1O` was 49.1%; that for `C=C(C)[C@@H]1CC[C@]2(C(N)=O)CC[C@]3(C)[C@H](CC[C@@H]4[C@@]5(C)C/C(=C/c6ccco6)C(=O)C(C)(C)[C@@H]5CC[C@]43C)[C@@H]12` was 93.2%.
Under `CCCCCC1CCCCN1C(=O)OCC` (stereo not given) stands 77.5%; under `CCCCCCCCOC(=O)c1c(C)[nH]c(/C=C2\N=C(c3ccc[nH]3)C=C2OC)c1C`, 4.96% (active).
For the compound `COc1ccc(C2CCCCC2=O)cc1` (stereo not given), the growth was 122%.
The value for `COc1ccc(N2CCC(=S)NC2=S)cc1` was 99%; that for `CC(C)(C)C(CCc1ccc(Cl)cc1)N1CCN(C2CCCCC2)CC1` (stereo not given) was 48.2%; that for `Cc1ccc(Cl)cc1N1C(=O)CC(Sc2ccccc2N)C1=O` (stereo not given) was 110%.
In the case of `CNCC[C@H](Oc1cccc2ccccc12)c1cccs1`, the growth was 85.5%.
Under `O=S(=O)(O)c1ccc(N/N=C/c2ccccc2Cl)cc1` stands 101%; under `COCCOc1cc2ncnc(N3CCN(c4cc(S(C)(=O)=O)c(C)cc4Cl)CC3)c2cc1OCCOC`, 97.4%.
Under `O=S(=O)(NC1c2ccccc2Oc2ccccc21)c1cc(Cl)ccc1Cl` stands 86.7%; under `O=C(Nc1ccc(Oc2cccc(F)c2)c(Cl)c1)c1cnccn1`, 3.12% (active); under `CC(=O)N1N=C2N(Cc3ccccc3)C(=O)c3c(sc4c3CCCC4)N2C1c1cn(-c2ccccc2)nc1-c1ccc(Cl)cc1` (stereo not given), 88.5%.
For the compound `COC(=O)c1nc(=S)[nH]c(C(=O)OC)c1C(=O)c1ccccc1`, the growth is 116%.
Under `Cn1cc(-c2csc(-c3cn(CCOC(N)=O)c4ccccc34)n2)c2cccnc21` stands 86.9%.
The value for `O=c1c2c3c(sc2n2c(CCl)nnc2n1Cc1ccccc1)CCCC3` was -59.8% (active).
